38 molecules from the supplement of paper PMC6763611 can be followed below.

The first test relates to Plasmodium falciparum NF54. Put plainly: growth inhibition relative to untreated control; higher = more inhibition. To be noted: 1 µM; MM + chorismate end-products (CM screening medium); 72 h. Put shortly: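 In dark 96-well half-area plates, each well held 100 μL of P. falciparum NF54 ring-stage culture at 1% parasitemia and 1% hematocrit. The cultures received a single test-compound dose of 5 μM or 1 μM and were kept at 37 °C for 72 h, in minimal RPMI either plain or enriched with folate (2.2 μM), pABA (7.3 μM), pHBA (7.3 μM), tyrosine (111 μM), phenylalanine (90 μM) and tryptophan. SYBR Green staining gave growth inhibition, expressed against untreated wells, with uninfected erythrocytes serving as the background.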
With `Cc1nnc(NC(=O)c2cn(-c3ccccc3)nc2-c2ccccc2C)o1`, the growth inhibition came out at 89.2%.
For the molecule `Cc1[nH]c2cc(F)cc(F)c2c(=O)c1-c1ccc(Oc2ccc(OC(F)(F)F)cc2)cc1`, the growth inhibition stood at 98.6%.
On the same count and under the same terms, the same measure for `O=C(Nc1cccnc1)c1c(O)c2cccc3c2n(c1=O)CC3`: 6.17%.
In the case of `Cc1ccc2cc(C3NC(=O)c4ccccc4N3)c(Cl)nc2c1` (stereo unspecified), the growth inhibition turned out to be 86%.
On the same count and under the same terms, with `O=C(NCc1nnc2n1CCCCC2)c1ccc(-c2ccc(F)cc2)o1` the figure was under 0%; with `OC[C@H]1O[C@@H](n2c3ccc(Cl)cc3c3c(-c4cc5ccccc5o4)ncnc32)C(O)[C@H]1O` (stereo partly specified), 1.89%.
The same measure, in the same setting: with `COc1cc(C2=NCCN2)ccc1-c1cn(-c2cccc(C3=NCCN3)c2)nn1` the figure was 68.5%; with `c1ccc(-c2nc(NC3CCCCC3)cc(C3CC3)n2)nc1`, 80.6%.
Regarding `CCCCN(CCCC)c1c(C#N)cc(S(=O)(=O)Nc2ccccc2)cc1C#N`, the growth inhibition is under 0%.
Same read-out and setting: the same measure for `Clc1cccc(C(c2ccc(CN3CCNCC3)cc2)n2ccnc2)c1` (stereo unspecified): 93.2%; for `O=C(Nc1nnc(S)s1)c1cc(Br)ccc1Cl`: 31.8%.
Still for that read-out and setting: with `O=C(Nc1nc(-c2ccccn2)cs1)c1cncn1-c1ccccc1` the figure was 25.9%; with `CCOC(=O)NC(=O)c1ccsc1NC(=O)c1nc2ccccc2s1`, 36.1%.
On the same count and under the same terms, the same measure for `O=C(C(Cc1c[nH]c2ccccc12)NS(=O)(=O)c1ccc(Cl)cc1)N1CCCCC1` (stereo unspecified): 58%; for `COc1ccc(C2CC(c3cccs3)=NN2C(=O)c2ccco2)cc1OC` (stereo unspecified): 91.4%.
As for `C[C@H]1COc2c(N3CCN(C)CC3)c(F)cc3c(=O)c(C(=O)O)cn1c23`, the growth inhibition came out at 17.1%.
Still for that read-out and setting: with `CC(C)=CCC/C(C)=C/CNCCNC1C2CC3CC(C2)CC1C3` (stereo unspecified) the figure was 88.5%; with `Cn1c(=O)c2c(S(C)(=O)=O)snc2n(C)c1=O`, 23.6%.
As to `CS(=O)(=O)N1CCC(Cn2nc(Cc3cccc4ccccc34)c3c(N)ncnc32)CC1`, the growth inhibition came out at 41.5%.
Consider `CC(C)(C)n1nc(Cc2cccc3ccccc23)c2c(N)ncnc21`, for which the growth inhibition was under 0%.
Take `FC(F)(F)c1nnc2ccc(Cl)nn12`: the growth inhibition was 8.81%.
The same measure, in the same setting: with `Nc1nc(N)c2c3c(sc2n1)CN(Cc1ccccc1)CC3` the figure was 55.2%.
`O=C(NCc1ccco1)N1CCN(Cc2ccc(Cl)s2)CC1`: the growth inhibition came to 12.8%.
On the same count and under the same terms, with `CC(C(=O)Nc1ccc2oc(-c3ccncc3)nc2c1)c1ccccc1` (stereo unspecified) the figure was 14.6%; with `COc1cccc(-n2nnnc2S(C)(=O)=O)c1`, 19.7%; with `COC(=O)c1c(NC(=O)c2c(F)c(F)c(F)c(F)c2F)sc2c1CCCCC2`, 26.9%.
As to `Cc1ccccc1C(=O)N1N=C(Nc2ccccc2)SC1(C)C`, the growth inhibition turned out to be 49.8%.
On to `CCS(=O)(=O)N(Cc1ccco1)Cc1cc2ccc(C)cc2nc1O`, for which the growth inhibition was 44%.
As for `CCN(CC)C(=O)N1CCN(C)CC1`, the growth inhibition is 31.7%.
In the case of `O=C(NCc1ccoc1)N1CCN(Cc2ccc3c(c2)OCO3)CC1`, the growth inhibition was under 0%.
Turning to `CN1CCN(c2nccc3nc(-c4ccc(F)c(F)c4)[nH]c23)CC1`, the growth inhibition is 58.8%.
The same measure, in the same setting: the same measure for `CC(=O)NCC1CN(c2ccc(-c3ccc(CNCc4cn[nH]n4)cc3)c(F)c2)C(=O)O1` (stereo unspecified): 4.9%; for `N#Cc1ccc(-c2ccc(OCC(N)=O)cc2)cc1`: under 0%; for `Cc1nc(-c2ccccn2)nc(NCCc2ccc(S(C)(=O)=O)cc2)c1Cl`: 32.5%.
Turning to `CC(C)C(Oc1cccc2ccccc12)C(=O)O` (stereo unspecified), the growth inhibition came to 17.4%.
Still for that read-out and setting: the same measure for `CC(C)(C)OC(=O)N1CCC(Cn2nc(-c3cnc4ccccc4c3)c3c(N)ncnc32)CC1`: over 100%.
Still for that read-out and setting: the same measure for `CC1CCCCN1C(=O)NCCc1coc(-c2ccc(F)cc2)n1` (stereo unspecified): under 0%; for `O=C(COc1cccc(F)c1)Nc1nc(-c2ccccn2)cs1`: under 0%.

Still in this test, the particulars now being: 1 µM; minimal medium (MM); 72 h.
The molecule `Cc1nnc(NC(=O)c2cn(-c3ccccc3)nc2-c2ccccc2C)o1` returned a growth inhibition of 87.7%.
In the case of `Cc1[nH]c2cc(F)cc(F)c2c(=O)c1-c1ccc(Oc2ccc(OC(F)(F)F)cc2)cc1`, the growth inhibition amounted to 97.7%.
Still for that read-out and setting: with `O=C(Nc1cccnc1)c1c(O)c2cccc3c2n(c1=O)CC3` the figure was 21.1%; with `Cc1ccc2cc(C3NC(=O)c4ccccc4N3)c(Cl)nc2c1` (stereo unspecified), 82.6%; with `O=C(NCc1nnc2n1CCCCC2)c1ccc(-c2ccc(F)cc2)o1`, under 0%.
Still for that read-out and setting: the same measure for `OC[C@H]1O[C@@H](n2c3ccc(Cl)cc3c3c(-c4cc5ccccc5o4)ncnc32)C(O)[C@H]1O` (stereo partly specified): 13.6%.
For `COc1cc(C2=NCCN2)ccc1-c1cn(-c2cccc(C3=NCCN3)c2)nn1`, the growth inhibition was 86.7%.
Molecule `c1ccc(-c2nc(NC3CCCCC3)cc(C3CC3)n2)nc1` came in with a growth inhibition of 56.8%.
On the same count and under the same terms, with `CCCCN(CCCC)c1c(C#N)cc(S(=O)(=O)Nc2ccccc2)cc1C#N` the figure was under 0%.
The same measure, in the same setting: the same measure for `Clc1cccc(C(c2ccc(CN3CCNCC3)cc2)n2ccnc2)c1` (stereo unspecified): over 100%.
The same measure, in the same setting: the same measure for `O=C(Nc1nnc(S)s1)c1cc(Br)ccc1Cl`: 9.59%; for `O=C(Nc1nc(-c2ccccn2)cs1)c1cncn1-c1ccccc1`: 7.24%.
For `CCOC(=O)NC(=O)c1ccsc1NC(=O)c1nc2ccccc2s1`, the growth inhibition was under 0%.
The same measure, in the same setting: the same measure for `O=C(C(Cc1c[nH]c2ccccc12)NS(=O)(=O)c1ccc(Cl)cc1)N1CCCCC1` (stereo unspecified): 56.9%.
In turn, `COc1ccc(C2CC(c3cccs3)=NN2C(=O)c2ccco2)cc1OC` (stereo unspecified) had a growth inhibition of 89.5%.
On the same count and under the same terms, with `C[C@H]1COc2c(N3CCN(C)CC3)c(F)cc3c(=O)c(C(=O)O)cn1c23` the figure was under 0%; with `CC(C)=CCC/C(C)=C/CNCCNC1C2CC3CC(C2)CC1C3` (stereo unspecified), 92.6%; with `Cn1c(=O)c2c(S(C)(=O)=O)snc2n(C)c1=O`, 5.49%.
On the same count and under the same terms, the same measure for `CS(=O)(=O)N1CCC(Cn2nc(Cc3cccc4ccccc34)c3c(N)ncnc32)CC1`: under 0%.
Still for that read-out and setting: the same measure for `CC(C)(C)n1nc(Cc2cccc3ccccc23)c2c(N)ncnc21`: 18.3%; for `FC(F)(F)c1nnc2ccc(Cl)nn12`: 7.29%; for `Nc1nc(N)c2c3c(sc2n1)CN(Cc1ccccc1)CC3`: 96.8%.
In turn, `O=C(NCc1ccco1)N1CCN(Cc2ccc(Cl)s2)CC1` had a growth inhibition of 2.55%.
On the same count and under the same terms, with `CC(C(=O)Nc1ccc2oc(-c3ccncc3)nc2c1)c1ccccc1` (stereo unspecified) the figure was under 0%.
The molecule `COc1cccc(-n2nnnc2S(C)(=O)=O)c1` came in with a growth inhibition of 29.5%.
Same read-out and setting: the same measure for `COC(=O)c1c(NC(=O)c2c(F)c(F)c(F)c(F)c2F)sc2c1CCCCC2`: 25.7%.
Same read-out and setting: with `Cc1ccccc1C(=O)N1N=C(Nc2ccccc2)SC1(C)C` the figure was 9.58%; with `CCS(=O)(=O)N(Cc1ccco1)Cc1cc2ccc(C)cc2nc1O`, 33.5%; with `CCN(CC)C(=O)N1CCN(C)CC1`, 2.45%.
Same read-out and setting: with `O=C(NCc1ccoc1)N1CCN(Cc2ccc3c(c2)OCO3)CC1` the figure was 6.98%.
Molecule `CN1CCN(c2nccc3nc(-c4ccc(F)c(F)c4)[nH]c23)CC1` had a growth inhibition of 66.9%.
Still for that read-out and setting: the same measure for `CC(=O)NCC1CN(c2ccc(-c3ccc(CNCc4cn[nH]n4)cc3)c(F)c2)C(=O)O1` (stereo unspecified): under 0%; for `N#Cc1ccc(-c2ccc(OCC(N)=O)cc2)cc1`: 6.45%.
Same read-out and setting: with `Cc1nc(-c2ccccn2)nc(NCCc2ccc(S(C)(=O)=O)cc2)c1Cl` the figure was under 0%.
Still for that read-out and setting: the same measure for `CC(C)C(Oc1cccc2ccccc12)C(=O)O` (stereo unspecified): 13.6%; for `CC(C)(C)OC(=O)N1CCC(Cn2nc(-c3cnc4ccccc4c3)c3c(N)ncnc32)CC1`: under 0%; for `CC1CCCCN1C(=O)NCCc1coc(-c2ccc(F)cc2)n1` (stereo unspecified): 8.79%.
The molecule `O=C(COc1cccc(F)c1)Nc1nc(-c2ccccn2)cs1` returned a growth inhibition of 2.24%.
